Drawing on PubChem BioAssay (NCATS), this text covers outcome, Potency and activity change, positive = activation for ten compounds.

Unmarked numbers belong to inactive results. Inconclusive results are not listed. Calls of active or inactive are those of the source. Calls follow the shape of the dose curve; as a rule, active = well fitted curve in the direction sought with a large enough effect; inconclusive = small, poorly fitted or top-dose-only effect, or another doubt; inactive = no such curve, though single readings can be large; an effect the other way counts as inactive or inconclusive.

Experiment [1] concerns the target Cytochrome P450 3A4 (Homo sapiens) (UniProt P08684). The experiment in a line: qHTS Assay for Activators of Cytochrome P450 3A4 (AID 885). Also: nearly all actives have a fitted effect of over 65% in size. The method in brief:
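Luminescent readout of luciferin formed from 25 uM Luciferin-PPXE (KM level) by 20 nM CYP3A4 in 200 mM KPO4, with 60 min NADPH-driven reaction at room temperature after 10 min compound exposure. Ketoconazole (57 uM) defined 100% inhibition.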
A general note: Quantitative high-throughput screening tests each substance at several concentrations.

Experiment [2] has the same target. Put plainly: qHTS Assay for Inhibitors and Substrates of Cytochrome P450 3A4 (AID 884). Also: nearly all actives have a fitted effect of over 50% in size. Also: potency is read from the fitted curve at half-maximal effect. The method in brief:
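Luminescent readout of luciferin produced by CYP3A4 (20 nM) dealkylation of Luciferin-PPXE, 25 uM (its KM). NADPH-driven reaction ran 60 min at RT after 10 min compound preincubation; data scaled to 57 uM ketoconazole as 100% inhibition.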

The nature of experiment [3]: Cellular Toxicity (caspase-3) H-4-II-E (AID 663).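 Also: cells exposed to compound for 16 hr before readout; 0% = DMSO basal and 100% = 100 µM tamoxifen.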 The method in brief: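 Caspase 3/7 activation measured in H-4-II-E cells in complete culture medium after 16 hr treatment at 37 °C, using luciferase-coupled substrate readout; AC50 values come from Hill-equation fits of normalized concentration-response data.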
A short description of experiment [4]: Cellular Toxicity (caspase-3) Hek293 (AID 664).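 Also: cells exposed to compound for 16 h at 37 °C before readout.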 The essentials: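 Luminescent Caspase-Glo 3/7 readout (aminoluciferin release) in HEK293 cells after 16 h compound treatment, 37 °C. Normalization: DMSO = basal, 100 uM tamoxifen = 100% stimulation. Concentration-response fitted with standard Hill equation for AC50.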
A short description of experiment [5]: Cellular Toxicity (caspase-3) N2a (AID 665).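 Also: compound exposure lasted 16 h at 37 °C before readout.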 The essentials: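 Luminescent Caspase-Glo 3/7 readout in N2a mouse neuroblastoma cells after 16 h compound exposure at 37 °C. Signal scaled to DMSO (basal) and 10 uM staurosporine (100%). Concentration-response fitted with Hill equation for AC50.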
Experiment [6] in a line: Cellular Toxicity (caspase-3) NIH 3T3 (AID 666).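 Also: 0% = DMSO basal and 100% = 100 µM tamoxifen stimulation.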 The essentials:
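NIH 3T3, 1000 cells/well, 5 hr settle then 16 hr compound at 37°C; Caspase-Glo 3/7, 20 min RT, luminescence. DMSO = basal, 100 uM tamoxifen = 100%. Hill-equation AC50, qHTS.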

Experiment [7] in a line: Cellular Toxicity (caspase-3) Renal Proximal Tubule (AID 667).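 Also: cells exposed to compound for 16 hours at 37 °C before detection; 0% = DMSO basal and 100% = 10 µM staurosporine.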 The essentials: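 Caspase-Glo 3/7 read-out, rat primary kidney proximal tubule cells. Compound exposure 16 h, 37 °C; detection after 1 h at RT. Activity scaled to DMSO and 10 uM staurosporine.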
The target in experiment [8] is Cytochrome P450 2C9 (Homo sapiens) (UniProt P11712). The experiment in a line: qHTS Assay for Inhibitors and Substrates of Cytochrome P450 2C9 (AID 883). Also: % is scaled to controls: 0 for no effect and ±100 for the full control effect; nearly all actives have a fitted effect of over 60% in size. How it is done:
NIH Molecular Libraries Screening Centers Network [MLSCN] NIH Chemical Genomics Center [NCGC] MLSCN Grant: None NCGC Assay Overview: The P450 gene superfamily is involved in the metabolism and clearance of xenobiotics. This assay used human CYP2C9 to measure the hydroxylation of deoxyluciferin (Luciferin-H; P450 Glo-Buffer) to luciferin. The luciferin is then measured by luminescence after the addition of a luciferase detection reagent. Luciferin-H concentration in the assay was equal to its Michaelis constant KM for CYP2C9. Inhibitors and some substrates limit the production of luciferin, and decrease measured luminescence.
NCGC Assay Protocol Summary: Two uL of enzyme and substrate mix (final concentrations: 10nM CYP2C9, 100uM Luciferin-H, 25mM KPO4) were dispensed into a white, solid bottom 1536-well microtiter plate. 23nL of compound was transferred by a pin tool. The plate was incubated at 37C for 10 min. Two uL of an NADPH regeneration solution (Promega supplied reagent) was dispensed and the reaction was allowed to continue for 60 min at 37C. Then the reaction was stopped by reconstituted P450 Glo-Buffer. After another 20 min of incubation the plate was read on the ViewLux (Perkin Elmer) at 60 sec exposure and 2x2 binning. This protocol was carried out with Promega-Glo reagents and further information can be found at http://www.promega.com/tbs/tb325/tb325.pdf. […]

In experiment [9] the target is Cytochrome P450 2C19 (Homo sapiens) (UniProt P33261). The experiment in a line: qHTS Assay for Inhibitors and Substrates of Cytochrome P450 2C19 (AID 899). Also: potency is read from the fitted curve at half-maximal effect; nearly all actives have a fitted effect of over 60% in size. The settings on record: recombinant CYP2C19, luciferin-H EGE luminescence. The method in brief: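 In 50mM KPO4, the reaction held 5nM enzyme and KM-level (10uM) Luciferin-H EGE; it ran 60 min at 37C after NADPH regeneration and a 10 min compound preincubation. Luminescence values were scaled to 57uM ketoconazole as complete inhibition.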

Experiment [10] addresses Guanine nucleotide-binding protein G(i) subunit alpha-1 (Homo sapiens) (UniProt P63096). Put plainly: qHTS Assay for Inhibitors of RGS12 GoLoco Motif Activity (Green Fluorophore) (AID 879).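 Also: 0% = labeled peptide with Gαi1 and full inhibition = labeled peptide alone without protein; negative values mean loss of peptide binding seen as reduced polarization.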 The method in brief:
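A drop in FITC polarization marked displacement of the FITC-tagged RGS12 GoLoco peptide (10 nM) from Gαi1 (50 nM). Compounds were incubated 10 min at room temperature in Tris pH 7.5 buffer containing 150 mM NaCl, 0.1 mM GDP and 0.05% NP40; unlabeled peptide titration served as control.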

Sequence of Cytochrome P450 3A4 (Homo sapiens) (P08684 whole entry, looked up): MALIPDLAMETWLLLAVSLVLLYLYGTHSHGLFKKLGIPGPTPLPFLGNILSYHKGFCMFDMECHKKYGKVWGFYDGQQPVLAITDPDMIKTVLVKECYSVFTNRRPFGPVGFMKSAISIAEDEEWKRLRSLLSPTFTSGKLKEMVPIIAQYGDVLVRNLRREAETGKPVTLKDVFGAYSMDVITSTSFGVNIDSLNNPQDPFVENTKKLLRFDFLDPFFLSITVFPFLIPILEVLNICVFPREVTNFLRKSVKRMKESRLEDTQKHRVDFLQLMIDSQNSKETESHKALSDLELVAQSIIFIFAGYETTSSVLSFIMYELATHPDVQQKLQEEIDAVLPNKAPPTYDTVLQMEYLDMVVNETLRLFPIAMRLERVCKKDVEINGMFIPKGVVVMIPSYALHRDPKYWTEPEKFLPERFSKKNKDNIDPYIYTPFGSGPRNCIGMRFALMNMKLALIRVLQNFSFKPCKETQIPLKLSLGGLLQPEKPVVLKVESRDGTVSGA
Sequence of Guanine nucleotide-binding protein G(i) subunit alpha-1 (Homo sapiens) (P63096 whole entry, looked up): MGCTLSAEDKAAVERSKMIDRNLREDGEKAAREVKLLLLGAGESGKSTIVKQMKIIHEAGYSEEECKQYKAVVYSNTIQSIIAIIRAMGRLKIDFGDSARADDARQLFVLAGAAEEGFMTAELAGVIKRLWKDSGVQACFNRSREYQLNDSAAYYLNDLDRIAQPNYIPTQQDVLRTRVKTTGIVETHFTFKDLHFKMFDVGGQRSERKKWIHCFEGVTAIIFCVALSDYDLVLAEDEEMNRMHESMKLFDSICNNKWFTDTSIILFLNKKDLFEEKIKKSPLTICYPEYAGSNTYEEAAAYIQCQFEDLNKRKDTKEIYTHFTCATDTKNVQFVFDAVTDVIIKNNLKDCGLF
Sequence of Cytochrome P450 2C9 (Homo sapiens) (P11712 whole entry, looked up): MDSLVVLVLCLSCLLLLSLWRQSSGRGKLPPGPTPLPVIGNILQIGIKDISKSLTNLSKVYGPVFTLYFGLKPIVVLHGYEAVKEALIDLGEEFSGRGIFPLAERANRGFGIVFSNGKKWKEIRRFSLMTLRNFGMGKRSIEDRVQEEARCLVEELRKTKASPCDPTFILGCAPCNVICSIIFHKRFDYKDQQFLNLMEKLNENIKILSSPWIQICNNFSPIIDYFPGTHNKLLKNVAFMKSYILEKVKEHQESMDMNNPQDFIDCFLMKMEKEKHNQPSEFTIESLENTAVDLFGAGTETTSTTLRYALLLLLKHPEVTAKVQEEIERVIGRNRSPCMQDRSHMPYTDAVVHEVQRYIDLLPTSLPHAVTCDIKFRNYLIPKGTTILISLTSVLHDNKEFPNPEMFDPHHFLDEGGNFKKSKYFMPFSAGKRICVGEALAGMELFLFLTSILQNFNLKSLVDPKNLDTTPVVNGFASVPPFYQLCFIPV
Sequence of Cytochrome P450 2C19 (Homo sapiens) (P33261 whole entry, looked up): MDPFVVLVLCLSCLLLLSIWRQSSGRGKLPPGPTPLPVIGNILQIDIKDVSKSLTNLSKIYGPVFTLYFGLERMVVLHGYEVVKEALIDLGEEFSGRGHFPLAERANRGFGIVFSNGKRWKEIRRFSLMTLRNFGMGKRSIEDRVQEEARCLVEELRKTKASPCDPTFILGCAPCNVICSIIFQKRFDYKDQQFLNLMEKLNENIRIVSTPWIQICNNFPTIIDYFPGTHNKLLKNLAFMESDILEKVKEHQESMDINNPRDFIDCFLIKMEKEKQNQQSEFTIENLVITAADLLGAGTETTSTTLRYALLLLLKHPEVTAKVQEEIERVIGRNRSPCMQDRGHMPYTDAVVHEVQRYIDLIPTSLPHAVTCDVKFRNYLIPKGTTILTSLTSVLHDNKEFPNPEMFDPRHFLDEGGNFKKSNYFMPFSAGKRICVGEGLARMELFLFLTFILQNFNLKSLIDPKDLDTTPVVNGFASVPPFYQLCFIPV

`COc1ccc(C[C@H](N)C(=O)N[C@@H]2[C@H](O)[C@H](n3cnc4c(N(C)C)ncnc43)O[C@@H]2CO)cc1`: the call in experiment [1] was inactive.

With `CC(C)C(N)C(=O)OCCOCn1cnc2c(=O)[nH]c(N)nc21` (configuration not stated), the Potency entry in experiment [2] was “inactive”.

In the case of `Nc1nc2c(ncn2[C@@H]2O[C@H](CO)[C@@H](O)[C@H]2O)c(=O)[nH]1`, the Potency entry in [2] is “inactive”.

Consider `CC(=O)O[C@@H]1CC(C)=C2[C@H]1[C@H](C)CC[C@H]2/C=C(\C)C(=O)O`, for which the outcome in experiment [3], in experiment [4], in [5], in experiment [6] and in [7] was inactive. Moreover, the Potency entry in experiment [2] was “inactive”.

With `CC(=O)c1cc2c(cc1O)OC(C)(C)C=C2`, the compound was called inactive in [1].

Turning to `COc1ccc2c(OC)c3ccoc3nc2c1OC`, the compound was classed as inactive in experiment [8] and in [1]. In addition, the Potency is 12.6 µM (active) in experiment [2] and 10 µM (active) in [9].

On to `CC(=O)O[C@H]1C(=O)[C@@]2(C)[C@H]([C@H](OC(=O)c3ccccc3)[C@]3(O)C[C@H](OC(=O)[C@H](O)[C@@H](NC(=O)c4ccccc4)c4ccccc4)C(C)=C1C3(C)C)[C@]1(OC(C)=O)CO[C@@H]1C[C@@H]2O`, for which the compound was classed as inactive in [10].

For the compound `Cc1ccccc1CN1C2=NCCN2C(=O)C2=C1CCN(Cc1ccccc1)C2`, the activity change, positive = activation in experiment [1] was -40.7% [at 11.4 µM].

Regarding `Cc1ccc(N)cc1O`, the call in [3], in [4], in experiment [5], in [6] and in experiment [7] was inactive. In addition, the Potency entry in experiment [2] is “inactive”.

As for `Nc1ccccc1N`, the compound was classed as inactive in experiment [3], in experiment [4], in experiment [5], in experiment [6] and in [7].
